Compounds with a hit are over-represented: about 2.8% of the library has one in this group of screens.
SENP7 inh: SENP7 protease inhibitors, primary screen, biochemical, luminescence, uHTS | Sentrin-specific protease 7 (Homo sapiens), Q9BQF6 | recombinant SENP7, Z-RLRGG-aminoluciferin luminescence, 40 min | inhibition, % at 5 µM | 330,000 tested, 1.5% active;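 active = inhibition above about 50% at the single test dose, limit read from the data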
SENP6 block: SENP6 protease inhibitors, primary screen, biochemical, luminescence, uHTS. AID 2599, 2010. Recombinant SENP6 catalytic domain, aminoluciferin luminescence. inhibition, % at 10 µM. 330,000 tested, 1.8% active;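 active = inhibition above about 50% at the single tested dose, limit read from the data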
SENP8 block-1: human SENP8 protease inhibitors, primary screen, biochemical, fluorescence, Nedd8 protein substrate, uHTS; recombinant SENP8; Sentrin-specific protease 8 (Homo sapiens), Q96LD8; AID 602440, 2012; 360,000 tested, 0.64% active; inhibition, % at 20 µM; in the data active = inhibition mostly above about 40%, no sharp cut-off; inactive = mostly below about 27%
Target sequence (Q96LD8 whole entry, looked up): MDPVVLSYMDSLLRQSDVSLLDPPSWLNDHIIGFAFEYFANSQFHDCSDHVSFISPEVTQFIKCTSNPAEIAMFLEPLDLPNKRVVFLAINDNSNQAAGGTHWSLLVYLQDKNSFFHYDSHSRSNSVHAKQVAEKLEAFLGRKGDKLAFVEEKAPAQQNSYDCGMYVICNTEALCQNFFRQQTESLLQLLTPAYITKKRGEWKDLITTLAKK
SENP8 block-2: SENP8 protease inhibitors, primary screen, biochemical, luminescence | 330,000 tested, 1.2% active | AID 2540, 2010 | inhibition, % at 10 µM | purified SENP8, Z-RLRGG-aminoluciferin cleavage; in the data active = inhibition above about 50%
Platelet DG rel: inhibitors of platelet dense granule secretion, primary screen, cell-based, MLPCN, human platelets; human platelet-rich plasma, SFLLRN dense granule ATP release, luminescence; AID 1663, 2009; inhibition, %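 (compounds screened at 7.5 µM in platelet-rich plasma)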; 300,000 tested, 0.22% active;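 active = mean replicate score, as percent of positive control, at or above 50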
HSP90 refold inh: HSP90 inhibitors, primary screen, cell lysate, luminescence; Heat shock protein HSP 90 (rabbit reticulocyte lysate; luciferase refolding); Rabbit reticulocyte lysate, luciferase refolding luminescence, 3 h; inhibition, % at 5.6 µM; 290,000 tested, 0.91% active; AID 1789, 2009;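 active = inhibition above the screen-wide mean plus 3 SD, computed separately per campaign, cut at about 16% in these data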;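 note: inhibitors lower the luminescence because luciferase stays unfolded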
SENP8 conf: SENP8 protease inhibitors, retest, confirmation, biochemical, luminescence, single concentration | shares compounds with SENP7 inh | 6,200 tested, 40% active | inhibition, % at 12.5 µM | Recombinant SENP8, Z-RLRGG-aminoluciferin luminescence, 60 min;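 active = mean inhibition across replicates above about 50%, limit read from the data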
SENP6 confirm: SENP6 protease inhibitors, confirmation, biochemical, luminescence, single concentration; shares compounds with SENP7 inh; recombinant SENP6, Z-RLRGG-aminoluciferin luminescence; inhibition, % at 12.5 µM; 6,200 tested, 58% active
SENP7 conf: SENP7 protease inhibitors, retest, confirmation, biochemical, luminescence, single concentration; shares compounds with SENP7 inh; 6,200 tested, 69% active; inhibition, % at 12.5 µM; AID 488917, 2010; recombinant SENP7, Z-RLRGG-aminoluciferin luminescence, 40 min
Casp3 select: caspase-3 protease inhibitors, confirmation, selectivity assay for SENP inhibitor project, biochemical, single concentration | shares compounds with SENP7 inh | purified caspase-3, Z-DEVD-aminoluciferin luminescence, 60 min | inhibition, % at 12.5 µM | 6,200 tested, 60% active | AID 488918, 2010;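 active = mean inhibition above about 50%, limit read from the data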
Target sequence (P42574 28-227 limits assumed): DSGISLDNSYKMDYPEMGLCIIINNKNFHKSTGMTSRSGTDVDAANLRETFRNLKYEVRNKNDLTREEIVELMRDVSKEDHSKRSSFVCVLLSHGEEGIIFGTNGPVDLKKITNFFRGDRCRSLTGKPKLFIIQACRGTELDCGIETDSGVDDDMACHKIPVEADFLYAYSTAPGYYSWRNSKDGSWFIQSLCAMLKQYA
SENP luc ctr: counter-screen for SENP inhibitors: luminescence interference | Pre-incubated SENP8/Z-RLRGG-aminoluciferin, luciferase luminescence interference | inhibition, % at 12.5 µM | 6,200 tested, 39% active | AID 488919 | shares compounds with SENP7 inh;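 active = mean inhibition above about 50% when retested at one dose, limit read from the data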
Hits are given with their value; n = inactive; x = no result given; ! = not active in a repeat.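 Rule for the calls, unless noted: active = mean inhibition above about 50% in the one-dose retest (limit read from the data); inactive = the rest.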

SMILES	SENP7 inh	SENP6 block	SENP8 block-1	SENP8 block-2	Platelet DG rel	HSP90 refold inh	SENP8 conf	SENP6 confirm	SENP7 conf	Casp3 select	SENP luc ctr
O=C(Nc1ccc(F)cc1)c1ccccc1F	n	n	n	n	n	n	x	x	x	x	x
c1ccc(-c2n[nH]c(-c3ccccn3)n2)nc1	59	66!	n	n	n	n	53	51	78	84	61
COc1cc(C)c(NC(=O)C(=S)NCCc2ccccc2)cc1C	n	n	n	n	n	n	x	x	x	x	x
COc1ccccc1NC(=O)c1cc2ccccc2o1	n	56.6	n	n	n	n	n	n	78.4	n	54.3
COc1ccc(-c2cc(C(F)(F)F)c3c(N)c(C(=O)NCCSC)sc3n2)cc1	n	n	n	n	n	n	x	x	x	x	x
Cc1cn([C@H]2C[C@H](O)[C@@H](CNCc3ccccc3OCCCN3CCOCC3)O2)c(=O)[nH]c1=O	x	x	n	x	x	x	x	x	x	x	x
Cc1cc(C2=NNC(=NC3CC3)SC2)c(C)n1-c1c(C)n(C)n(-c2ccccc2)c1=O	n	n	n	n	n	n	x	x	x	x	x
Fc1ccc(-c2nnc(-c3ccc(Cl)cc3)o2)cc1	56	n	n	n	n	n	n	n	n	n	n
O=C(Nc1ncccc1Cl)c1cc2ccccc2o1	64	63	n	n	n	n	68	73	92	83	n
CCN(Cc1ccncc1)Cc1ccc(Br)cc1	n	n	n	n	n	n	x	x	x	x	x
CCCCn1c(N)c(N(CCOC)C(=O)c2cc(S(=O)(=O)N3CCOCC3)ccc2Cl)c(=O)[nH]c1=O	x	x	n	x	x	x	x	x	x	x	x
O=C(COC(=O)/C=C/c1ccccc1[N+](=O)[O-])Nc1ccc2[nH]c(=O)[nH]c2c1	n	n	n	n	x	x	x	x	x	x	x
CCCc1c(C(=O)N/N=C(\C)c2ccccn2)nnn1-c1nonc1N	x	x	n	x	x	x	x	x	x	x	x
O=C(Nc1ccccc1)/C(=C/c1ccc(F)cc1)NC(=O)c1ccco1	n	n	n	n	n	n	x	x	x	x	x
O=C(CNC(=O)c1ccccc1)OCCCOC(=O)CNC(=O)c1ccccc1	n	n	n	n	n	n	x	x	x	x	x
CS(=O)(=O)N(CC(=O)Nc1ccc(Br)cc1)C1CCCCC1	n	n	n	n	n	n	x	x	x	x	x
CC(C)=CC(=O)Nc1ccc(OCc2ccccc2)cc1	57.5	72.5	n	n	n	n	n	n	75.6	n	n
C[C@@H]1CN([C@H](C)CO)C(=O)c2cc(C3=CCCCC3)cnc2O[C@@H]1CN(C)Cc1ccccc1C(=O)O	x	x	n	x	x	x	x	x	x	x	x
O=C1C2C3C=CC(CC3)C2C(=O)N1/N=C/c1ccc(O)c(O)c1 (stereo not given)	n	n	n	n	n	n	x	x	x	x	x
COc1cccc2cc(-c3cn4ccc(C)cc4n3)c(=O)oc12	50	n	n	n	n	n	n	n	n	n	n
Cc1cc(C)c(S(=O)(=O)c2ccccc2)c(OC(=O)c2c(Cl)cc(Cl)cc2Cl)n1	n	n	n	n	n	n	x	x	x	x	x
CCSc1nsc(NC(=O)Nc2ccccc2Cl)n1	x	x	n	x	x	x	x	x	x	x	x
COc1ccc(/C=N/NC(=O)c2ccoc2C)cc1O	67.2	75.6	n	n	n	n	68.5	67.4	88.9	89.9	72.7
CSc1ccc(/C=C/C(=O)c2ccc(O)cc2)cc1	n	81	n	74	n	n	69	64	n	n	n
CCCCOc1ccc(-c2cnc3ccccc3n2)cc1	95	96	n	91	n	n	52	64	55	83	n
SMILES	SENP7 inh	SENP6 block	SENP8 block-1	SENP8 block-2	Platelet DG rel	HSP90 refold inh	SENP8 conf	SENP6 confirm	SENP7 conf	Casp3 select	SENP luc ctr
O=C(N/N=C/c1ccc(OC2CSC2)cc1)c1ccccc1	n	62	n	52	n	n	n	n	n	n	n
OCC[C@H]1C[C@@H](O)[C@H](O)[C@]2(OCCc3ccccc32)O1	n	n	n	n	x	x	x	x	x	x	x
Cc1oncc1C(=O)Nc1ccc(C(F)(F)F)cc1	76	78	n	68	n	n	n	67	94	76	63
Cc1nn(C(C)C(=O)Nc2ccc(Cl)cn2)c(C)c1[N+](=O)[O-] (stereo not given)	80	n	n	n	n	n	n	n	n	n	n
CC1CCCC(NC(=O)COC(=O)c2ccc([N+](=O)[O-])s2)C1C (stereo not given)	n	65	n	63	x	x	n	51	n	n	n
Cc1occc1C(=O)N/N=C/c1cccc2ccccc12	92.1	89.8	n	88.7	n	n	56.0	87.8	99.7	89.4	n
COc1ccc2c(c1)CC/C2=N\OC(=O)c1cccc(C)c1	84.1	86.2	n	71.8	n	n	n	n	n	n	n
CCOc1cc(/C=C2\SC(=S)N(Nc3ccccc3)C2=O)ccc1O	n	85	n	n	n	n	60	69	81	n	55
CCCOC(=O)c1ccc(NC(=O)/C=C/c2cccs2)cc1	n	74.6	n	n	n	n	n	n	56.9	n	n
CCCS(=O)(=O)NC(=O)C1(C)CCN(C(=O)c2c(F)cccc2F)C1 (stereo not given)	x	x	n	x	x	x	x	x	x	x	x
O=C1Nc2cc3c(cc2C1=O)sc1ccccc13	n	n	n	n	n	n	x	x	x	x	x
CCOC1CCCc2oc(-c3ccc(N(C)C)cc3)c(C(=O)OC)c21 (stereo not given)	x	x	n	x	x	x	x	x	x	x	x
Oc1ccc(-c2cnc3ccccc3n2)cc1	71	90	n	84	n	x	82	82	97	87	86
Cc1cc(C(=O)Nc2ccccc2C(=O)O)ccc1NC(=O)COc1cccc(C)c1C	n	n	n	n	n	n	x	x	x	x	x
Nc1cc(-c2ccc(Cl)cc2)nn1-c1ccccc1	63	n	n	n	n	n	n	n	80	53	71
COc1cc(N/N=C/c2ccc(N(C)C)cc2)ncn1	97	96	n	93	57	n	70	81	94	78	n
